Laboratory results as given in paper PMC4336329 (PLoS ONE, 2015).
Screen size: about 310,000 compounds; about 14,000 (4.5%) showed an effect of 50% or more. Effects have a minus sign here. Shown is part of a subset that was picked to be rich in strong results.

molecular target: human ether-à-go-go-related gene (hERG) potassium channel (human, UniProt Q12809); test: primary screen, population patch clamp on CHO cells stably expressing hERG; higher = less effect of the substance
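Note: peak tail current of the secondary pulse compared with the same well before compound.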

Sequence of human ether-à-go-go-related gene (hERG) potassium channel (Q12809 whole entry, looked up): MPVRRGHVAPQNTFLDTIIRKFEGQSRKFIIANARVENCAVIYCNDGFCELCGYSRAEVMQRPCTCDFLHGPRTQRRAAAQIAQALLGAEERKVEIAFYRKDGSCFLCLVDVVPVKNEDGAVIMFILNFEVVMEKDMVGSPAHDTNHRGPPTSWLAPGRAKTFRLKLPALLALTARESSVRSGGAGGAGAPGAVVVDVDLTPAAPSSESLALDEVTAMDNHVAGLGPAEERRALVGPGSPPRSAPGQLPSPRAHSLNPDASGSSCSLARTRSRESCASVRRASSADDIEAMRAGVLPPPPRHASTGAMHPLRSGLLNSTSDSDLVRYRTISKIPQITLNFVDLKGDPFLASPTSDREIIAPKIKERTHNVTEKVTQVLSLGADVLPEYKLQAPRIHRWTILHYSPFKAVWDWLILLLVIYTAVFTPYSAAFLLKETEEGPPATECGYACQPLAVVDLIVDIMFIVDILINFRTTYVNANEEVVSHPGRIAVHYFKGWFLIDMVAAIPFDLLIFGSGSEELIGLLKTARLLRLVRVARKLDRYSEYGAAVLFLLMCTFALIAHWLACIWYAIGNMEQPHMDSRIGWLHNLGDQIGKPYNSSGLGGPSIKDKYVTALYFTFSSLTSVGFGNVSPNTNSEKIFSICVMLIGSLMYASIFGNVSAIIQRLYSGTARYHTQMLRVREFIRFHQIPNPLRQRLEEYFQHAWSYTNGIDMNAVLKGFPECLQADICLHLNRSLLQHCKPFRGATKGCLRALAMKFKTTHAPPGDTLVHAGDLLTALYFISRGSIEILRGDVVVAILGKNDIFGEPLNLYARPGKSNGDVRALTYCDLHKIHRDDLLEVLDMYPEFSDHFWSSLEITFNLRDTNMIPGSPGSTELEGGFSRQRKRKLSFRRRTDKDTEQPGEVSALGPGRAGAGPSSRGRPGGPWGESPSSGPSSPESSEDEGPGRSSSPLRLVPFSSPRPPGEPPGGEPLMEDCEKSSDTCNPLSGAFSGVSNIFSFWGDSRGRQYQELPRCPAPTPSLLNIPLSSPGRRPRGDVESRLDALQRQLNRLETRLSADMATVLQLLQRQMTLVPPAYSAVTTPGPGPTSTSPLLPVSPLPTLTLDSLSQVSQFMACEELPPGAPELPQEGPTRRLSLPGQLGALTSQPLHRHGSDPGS

SMILES | hERG current change (%, negative = inhibition) at 10uM [%]
CCOc1ccc(NC(C(=O)Nc2cccc(C(C)=O)c2)c2ccccc2)cc1 (stereo not drawn) | -49.7
CS(=O)(=O)c1ccc2nc(NC(=O)c3ccc(N4C(=O)CCC4=O)cc3)sc2c1 | 6.3
COC(=O)C1=C(N)Oc2cc(C)n(CCCn3ccnc3)c(=O)c2C1c1ccc(Cl)cc1 (stereo not drawn) | -59.8
CC(=O)c1cccc(OCC(=O)N2CCN(c3ccc(C(F)(F)F)cn3)CC2)c1 | -16.3
COCCn1c(SCC(=O)N2CCN(c3ccccc3)CC2)nc2c(c1=O)SC(C)C2 (stereo not drawn) | -58.8
CC(=O)N1CCC(=NNc2ncc(C(F)(F)F)cc2Cl)CC1 | 2.73
COc1ccc(C(=O)OCC(=O)Nc2c(C)cccc2C)cc1 | 17.4
Cc1cc(=O)[nH]c(Nc2cccc(Br)c2)n1 | 12.4
O=C(CN1CCN(C(=O)N2CCCCC2)CC1)Nc1ccc(F)cc1 | -74.9
COc1ccc(NC2CCCN(C(=O)c3cccc(C)n3)C2)cc1OC (stereo not drawn) | 18.5
CCOC(=O)N1CCC(NC(=O)c2cc3c(-c4ccccc4F)nn(C)c3s2)CC1 | 13.5
COc1cc2c(cc1OC)CN(C(=O)CCNS(=O)(=O)c1ccc(Br)cc1)CC2 | -36.8
CCc1ccc(N2CC(C(=O)Nc3ccc(C)c(S(=O)(=O)N4CCOCC4)c3)CC2=O)cc1 (stereo not drawn) | -34.6
COC(=O)[C@H](CC(C)C)NC(=O)NCCCc1ccccc1 | 1.82
COc1ccc(NC(=O)C2CCCN2C(=O)NC2CCCCC2)cc1 (stereo not drawn) | -2.82
Cc1ccccc1NCCC(=O)Nc1ccc(F)cc1 | -21.4
CN(CCC1CCOCC1)C(=O)C1CCC(=O)N(CCc2ccc(Cl)cc2)C1 (stereo not drawn) | -62
CC(C)c1cc(-c2cc(C(=O)Nc3ccccc3)on2)nc(NCC2CC2)n1 | 10.3
O=C(NC(NC1CCS(=O)(=O)C1)C(=O)c1cccs1)c1ccccc1 (stereo not drawn) | -1.01

SMILES | hERG current change (%, negative = inhibition) at 10uM [%]
Cc1ccc(C)c(-c2[nH]ncc2CN2CCCC(CO)(Cc3ccccc3C)C2)c1 (stereo not drawn) | -47.8
CN(C(=O)c1ccco1)c1nc(-c2ccc(Cl)cc2)cs1 | 8.09
Cc1cc(OCCN2CCOCC2)ccc1[N+](=O)[O-].O=C(O)C(=O)O | 5.11
CCCOc1ccc(CC(CC(=O)O)(C(=O)O)C(=O)O)cc1 | 13.5
COc1ccc(-c2cnnc(N/N=C/c3ccc(O)c(OC)c3)n2)cc1 | -50.1
O=c1c2ccccc2[nH]c(=S)n1CCCN1CCN(C2CCCCC2)CC1 | -53.9
COC(=O)c1ccccc1NC(=O)CN1CCC(C)CC1 | 9.3
CCOC(=O)c1cnc(SCCN2CCOCC2)nc1N | 9.59
CC(=O)NCCn1c(SCC(=O)c2ccc(Cl)cc2)nc2ccccc2c1=O | -4.33
O=C(NC1CCSc2ccccc21)c1ccc(Cl)c(S(=O)(=O)N2CCOCC2)c1 (stereo not drawn) | 7.48
CCOC(=O)c1cccc(NC(=O)CSc2nnc(COc3ccccc3)n2CC)c1 | -51.3
Cc1ccc(C(C)C)c(OCC(O)CN2CCc3ccccc3C2)c1.Cl (stereo not drawn) | -65
COc1ccc(NC(=O)CC(c2ccc(F)cc2)c2ccc(OC)cc2)cc1 (stereo not drawn) | 23
CN(C)c1ccc(CN(C(=O)c2cc3ccccc3oc2=O)C2CCS(=O)(=O)C2)cc1 (stereo not drawn) | -11.8
COc1ccc(CCC(=O)N2CCN(c3ccccc3)CC2)cc1OC | 14
CN(C)CCCN(C(=O)c1ccc(S(=O)(=O)N2CCCC2)cc1)c1nc2c(F)cc(F)cc2s1.Cl | -44.3
Cc1cc(Br)ccc1OCCCCN1CCC(C)CC1.O=C(O)C(=O)O | -67.9
CCC(=O)N1CCN(c2c(Cl)cccc2[N+](=O)[O-])CC1 | -13.5
CC1(C)C/C(=N\NC(=S)Nc2ccccc2F)c2cc(O)ccc2O1 | -18.8

SMILES | hERG current change (%, negative = inhibition) at 10uM [%]
O=C(OC(C(=O)NCC1CCCO1)c1ccccn1)c1cccs1 (stereo not drawn) | 1.83
O=C(CN(C(=O)c1csnn1)c1cccc(Cl)c1)NC1CCCC1 | -2.38
O=C(N1CCC(n2nc(-c3ccccc3)oc2=O)CC1)C1(c2ccccc2)CC1 | -17.5
O=C(CN1CCCC1)NCC(=O)Nc1ccc(F)cc1 | 8.87
Cc1cc(C)n2nc(C(=O)Nc3cccc(S(=O)(=O)N4CCCC4)c3)nc2n1 | -2.92
CC1(C)CC2CN(C(=O)Cc3ccccc3)C(C)(C2)C1 (stereo not drawn) | 0.0688
Cc1cc(C)cc(NC(=O)N2CCN(C/C=C/c3ccccc3)CC2)c1 | -69
COc1ccccc1Oc1nc(C)c(C(C)=O)cc1C#N | 14.8
COc1cccc(C(=O)Nc2cccc(-c3nnc(-c4ccccc4)o3)c2)c1 | -4.18
COc1ccc(F)cc1S(=O)(=O)Nc1ccc2c(c1)OCO2 | 6.15
CCCn1c(=N)c(S(=O)(=O)c2ccc(F)cc2)cc2c(=O)n3cccc(C)c3nc21 | -4.16
COc1ccc(C(=O)CC(=O)C(=O)Nc2ccc(C)c(C)c2)cc1 | -12.2
O.O=C([O-])c1ccn2c(C(=O)c3ccccc3)c(-c3ccccc3)cc2c1 | 12.8
CCCCCCn1c(CN2CCN(C(=O)c3ccco3)CC2)nc2c1c(=O)n(C)c(=O)n2C | -65.8
CCOc1ccccc1N(CC)C(=O)Cn1ncc2c(=O)oc3ccccc3c21 | -26.1
COc1cccc(C(=O)Cn2c(Br)nc3c2c(=O)n(C)c(=O)n3C)c1 | -13.1
O=C(NN=C1CCN(Cc2ccccc2)CC1)c1ccccc1 | 7.78
COC(=O)c1ccc(COc2ccccc2/C=C(\C#N)C(=O)Nc2ccc(C)cc2C)cc1 | -11.1
O=C(N/C(=C/c1ccc(F)cc1)C(=O)N1CCCCC1)c1ccco1 | -18.7
